From PubChem BioAssay (NCI)
Where “and” joins values, the source holds several entries; their conditions need not be identical. Equal entries are not always repeated. This is part of a sample that, as a whole, favours compounds with a hit. Of some 83,000 tested, about 20% had one in any assay.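 The endpoint reported here, percent growth, reads 100 for growth as untreated, 0 for no net growth and -100 for all cells dead.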 Where a SMILES comes first, the peptide text is derived from it.

Key:
Assay in all cases: NCI-60 one-dose screen, 48 h (100 = growth as untreated, 0 = no growth, -100 = all killed); active means growth percent below 10; inactive means the rest
NCI-H23 lung = conditions: 10 µM unless noted
NCI-H226 lung = conditions: 10 µM unless noted
NCI-H322M lung = conditions: 10 µM unless noted
HOP-62 NSCLC = conditions: 10 µM unless noted
NCI-H460 lung = conditions: 10 µM unless noted
HOP-92 NSCLC = conditions: 10 µM
NCI-H522 lung = conditions: 10 µM
A549/ATCC NSCLC = conditions: 10 µM unless noted
786-0 renal = conditions: 10 µM unless noted
COLO 205 colon = conditions: 10 µM unless noted
DU-145 prostate = conditions: 10 µM unless noted
K-562 leukemia = conditions: 10 µM unless noted
MALME-3M melanoma = conditions: 10 µM unless noted
MDA-MB-231 breast = conditions: 10 µM unless noted
RXF 393 renal = conditions: 10 µM unless noted
SF-268 CNS = conditions: 10 µM unless noted
SF-295 CNS = conditions: 10 µM unless noted
SF-539 CNS = conditions: 10 µM unless noted
UACC-257 melanoma = conditions: 10 µM unless noted
M14 melanoma = conditions: 10 µM unless noted

Measured: growth

CC(C)(O)C(=O)O
inactive: NCI-H23 lung 106% | NCI-H226 lung 102% | NCI-H322M lung 98.6% | HOP-62 NSCLC 99.9% | NCI-H460 lung 103% | HOP-92 NSCLC 91.7% | NCI-H522 lung 103% | A549/ATCC NSCLC 102% | 786-0 renal 95.4% | COLO 205 colon 104% | DU-145 prostate 94.5% | K-562 leukemia 123% | MALME-3M melanoma 88.4% | MDA-MB-231 breast 86.4% | RXF 393 renal 113% | SF-268 CNS 103% | SF-295 CNS 103% | SF-539 CNS 101% | UACC-257 melanoma 99.8% | M14 melanoma 101%

CC(=O)Nc1ccc(S(N)(=O)=O)cc1
inactive: NCI-H23 lung 100% | NCI-H226 lung 107% and 102% | NCI-H322M lung 113% and 92.5% | HOP-62 NSCLC 89.4% and 103% | NCI-H460 lung 102% and 105% | HOP-92 NSCLC 96.6% | NCI-H522 lung 98.3% and 80.4% | A549/ATCC NSCLC 96% and 103% | 786-0 renal 97.9% and 94.5% | COLO 205 colon 99.7% and 102% | DU-145 prostate 111% and 113% | K-562 leukemia 102% and 110% | MALME-3M melanoma 109% | MDA-MB-231 breast 102% and 119% | RXF 393 renal 115% | SF-268 CNS 105% and 115% | SF-295 CNS 93.8% and 92.8% | SF-539 CNS 100% and 101% | UACC-257 melanoma 88.6% and 94.9% | M14 melanoma 98.6% and 103%

CN1CNC(=O)NC1
inactive: NCI-H23 lung 106% and 99.9% | NCI-H226 lung 98.4% and 86.1% | NCI-H322M lung 120% and 92.3% | HOP-62 NSCLC 108% and 103% | NCI-H460 lung 103% and 108% | HOP-92 NSCLC 94.1% and 95.6% | NCI-H522 lung 91.2% and 90% | A549/ATCC NSCLC 110% and 93.8% | 786-0 renal 108% and 112% | COLO 205 colon 110% and 121% | DU-145 prostate 118% and 106% | K-562 leukemia 112% and 86% | MALME-3M melanoma 120% and 96% | MDA-MB-231 breast 119% and 102% | RXF 393 renal 102% and 106% | SF-268 CNS 111% and 103% | SF-295 CNS 96.5% and 104% | SF-539 CNS 111% and 98.4% | UACC-257 melanoma 111% and 86.9% | M14 melanoma 97.2% and 106%

NC(Cc1ccccc1)C(=O)NC(Cc1ccccc1)C(=O)O (stereo not drawn) (H-Phe-Phe-OH; configuration not given here)
inactive: NCI-H23 lung 97.1% and 105% | NCI-H226 lung 95.6% and 93% | NCI-H322M lung 94.6% and 100% | HOP-62 NSCLC 91.1% and 100% | NCI-H460 lung 104% | HOP-92 NSCLC 97.6% | NCI-H522 lung 87.3% and 99.4% | A549/ATCC NSCLC 90.2% and 101% | 786-0 renal 111% and 104% | COLO 205 colon 107% and 110% | DU-145 prostate 111% and 106% | K-562 leukemia 97.9% and 114% | MALME-3M melanoma 99.4% | MDA-MB-231 breast 115% and 108% | RXF 393 renal 105% | SF-268 CNS 101% and 106% | SF-295 CNS 107% and 99.4% | SF-539 CNS 101% and 92.6% | UACC-257 melanoma 88.2% and 92.8% | M14 melanoma 103% and 97.1%

CN(C)c1ccc(/C=C\C(=O)c2ccccc2)cc1
inactive: NCI-H23 lung 98.4% and 91% and 97.5% | NCI-H226 lung 92.6% and 98.6% and 101% | NCI-H322M lung 97.2% and 103% and 88.5% | HOP-62 NSCLC 102% and 101% | NCI-H460 lung 102% and 99.8% and 104% | HOP-92 NSCLC 103% and 99.8% and 86.1% | NCI-H522 lung 64.3% and 60.4% and 52.7% | A549/ATCC NSCLC 67% and 79.8% and 82.4% | 786-0 renal 90.9% and 89.7% and 80.8% | COLO 205 colon 104% and 99.2% | DU-145 prostate 86.8% and 89.2% and 79.1% | K-562 leukemia 15.3% and 26.7% and 42.6% | MALME-3M melanoma 87.5% and 84.4% and 83% | MDA-MB-231 breast 104% and 84.4% and 105% | RXF 393 renal 92.4% and 102% | SF-268 CNS 92.4% and 90% and 85.2% | SF-295 CNS 66.3% and 91.5% and 98% | SF-539 CNS 88% and 95.7% and 94.4% | UACC-257 melanoma 83.8% and 92.7% and 98.1% | M14 melanoma 89.7% and 79.2% and 72.5%
